Measured values: PubChem BioAssay (EPA / NIEHS)
Several values for one entry are separate records, joined by “and”; a condition that tells them apart may be missing. Equal values may be shown once. Inconclusive results are not listed. Where a structure was tested more than once in an assay, its records may differ in their call. Activity calls are given as the source filed them. The calls were made as follows, unless noted: active = hit-call score of the fitted dose curve at least 0.9, where 1 is the maximum; inactive = score below 0.9.

Assays:
[1] = ATG_TAL_CIS: Attagene CIS-FACTORIAL HepG2 Assay for human TAL Basal Promoter (AID 2282966); details: HepG2 Attagene cis-factorial TAL promoter reporter; actives raise or lower the signal;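 also: background control endpoint measuring basal TAL promoter reporter mRNA not a specific factor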
How it was run: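 HepG2, transient MRTU transfection, 24 h compound exposure; RNA → oligo(dT) RT → PCR → 6-FAM primer extension → HpaI digest → CE fluorescence. Bidirectional curve fit vs DMSO. Background-control readout.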

[2] = ATG_TGFb_CIS: Attagene CIS-FACTORIAL HepG2 Assay for human Transforming Growth Factor (TGF) (AID 2282967); details: HepG2 Attagene CIS TGFb reporter, mRNA transcription; actives raise or lower the signal
How it was run: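 After a 24-hour incubation with compound, transfected HepG2 cells were lysed for RNA; reporter cDNA was amplified, fluorescently end-labeled and separated by CE. DMSO served as baseline for bidirectional fits.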

[3] = ATG_VDRE_CIS: Attagene CIS-FACTORIAL HepG2 Assay for human Vitamin D Receptor Element (VDRE) (AID 2282968); details: HepG2 VDRE cis-reporter transcription, actives raise or lower the signal
How it was run: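 Measures endogenous factor activity through cis-element-driven reporter transcripts in transiently transfected HepG2. Cells are treated 24 h; reporter mRNA is quantified by RT-PCR and capillary electrophoresis; fitting is bidirectional.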

[4] = target: Estrogen receptor (Homo sapiens) (UniProt P03372); test: ATG_ERa_TRANS: Attagene TRANS-FACTORIAL HepG2 Assay for human Estrogen Receptor alpha (ERa) (AID 2282970; active = hit-call score of the fitted dose curve at least 0.9, where 1 is the maximum); details: HepG2 Attagene TRANS ERa GAL4 reporter, mRNA
Estrogen receptor (Homo sapiens), sequence (P03372 whole entry, looked up, the tested form may be a part): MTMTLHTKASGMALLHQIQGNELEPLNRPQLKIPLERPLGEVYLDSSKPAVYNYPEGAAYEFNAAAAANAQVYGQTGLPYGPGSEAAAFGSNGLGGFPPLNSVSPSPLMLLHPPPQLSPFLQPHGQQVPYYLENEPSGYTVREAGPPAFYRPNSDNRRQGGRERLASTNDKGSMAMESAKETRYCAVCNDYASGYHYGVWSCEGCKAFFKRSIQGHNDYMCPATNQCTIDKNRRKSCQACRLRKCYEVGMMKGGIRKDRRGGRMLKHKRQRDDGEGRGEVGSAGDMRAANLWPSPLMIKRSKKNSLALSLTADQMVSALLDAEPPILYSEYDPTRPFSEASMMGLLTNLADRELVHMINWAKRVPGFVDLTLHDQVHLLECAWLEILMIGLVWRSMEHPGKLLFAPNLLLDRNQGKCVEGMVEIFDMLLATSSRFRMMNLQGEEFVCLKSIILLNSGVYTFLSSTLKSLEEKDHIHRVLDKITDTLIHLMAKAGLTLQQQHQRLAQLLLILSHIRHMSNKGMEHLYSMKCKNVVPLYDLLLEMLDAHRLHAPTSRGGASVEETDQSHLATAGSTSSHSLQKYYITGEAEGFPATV
How it was run: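 Reporter mRNA induction after 24 hours, detected by fluorescent RT-PCR and capillary electrophoresis, gives the read-out. Cells are HepG2 transiently transfected with GAL4-UAS reporter transcription units responding to chimeric NR-Gal4. Activity is taken as gain of signal over DMSO baseline.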

[5] = target: Steroid hormone receptor ERR1 (Homo sapiens) (UniProt P11474); test: ATG_ERRa_TRANS: Attagene TRANS-FACTORIAL HepG2 Assay for human Estrogen-Related Receptor alpha (ERRa) (AID 2282971; active = hit-call score of the fitted dose curve at least 0.9, where 1 is the maximum); details: HepG2 Attagene TRANS reporter, ERRa transactivation
Steroid hormone receptor ERR1 (Homo sapiens), sequence (P11474 whole entry, looked up, the tested form may be a part): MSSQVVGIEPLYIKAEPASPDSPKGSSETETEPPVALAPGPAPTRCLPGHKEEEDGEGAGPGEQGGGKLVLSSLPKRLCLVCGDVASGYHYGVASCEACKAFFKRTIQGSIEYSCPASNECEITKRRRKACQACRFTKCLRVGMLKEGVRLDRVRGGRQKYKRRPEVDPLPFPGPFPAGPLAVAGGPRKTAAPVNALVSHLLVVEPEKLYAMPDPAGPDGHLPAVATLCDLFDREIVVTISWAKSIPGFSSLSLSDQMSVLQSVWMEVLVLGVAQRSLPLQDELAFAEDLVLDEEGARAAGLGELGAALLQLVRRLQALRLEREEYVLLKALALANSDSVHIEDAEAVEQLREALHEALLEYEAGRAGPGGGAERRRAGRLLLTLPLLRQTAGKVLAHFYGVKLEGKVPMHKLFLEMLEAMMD
How it was run: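 Transfected HepG2, 24 h dosing, ERRa-Gal4 chimera driving GAL4-UAS reporter. Readout: reporter mRNA via RT-PCR plus capillary electrophoresis (fluorescence). Positive direction vs DMSO control.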

[6] = target: X-box-binding protein 1 (Homo sapiens) (UniProt P17861); test: ATG_Xbp1_CIS: Attagene CIS-FACTORIAL HepG2 Assay for human X-box Binding Protein 1 (XBP1) (AID 2282972); details: HepG2 XBP1 cis-element reporter, Attagene multiplex; actives raise or lower the signal
X-box-binding protein 1 (Homo sapiens), sequence (P17861 whole entry, looked up): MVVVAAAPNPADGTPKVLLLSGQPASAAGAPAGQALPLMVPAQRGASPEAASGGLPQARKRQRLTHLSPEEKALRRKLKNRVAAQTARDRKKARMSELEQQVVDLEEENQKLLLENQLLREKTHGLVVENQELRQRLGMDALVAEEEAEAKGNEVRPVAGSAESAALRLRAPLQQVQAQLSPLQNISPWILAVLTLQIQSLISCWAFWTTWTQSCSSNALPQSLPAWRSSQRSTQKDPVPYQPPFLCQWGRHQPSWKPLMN
How it was run: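 Human hepatoma HepG2, cis-element reporter system, 24 h treatment; mRNA quantified by RT-PCR/CE fluorescence; fit relative to DMSO.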

[7] = ATG_M_19_TRANS: Attagene TRANS-FACTORIAL HepG2 Assay for M19 Transcription Factor (Internal Marker) (AID 2282974; active = hit-call score of the fitted dose curve at least 0.9, where 1 is the maximum); details: HepG2 Attagene TRANS-FACTORIAL M19 internal marker reporter
How it was run: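 Background-control readout: after 24 h chemical exposure of transfected HepG2 carrying GAL4-driven reporter units, RNA was reverse-transcribed, amplified, fluorescently labeled and sized by capillary electrophoresis; gain-of-signal fit against DMSO.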

[8] = ATG_GAL4_TRANS: Attagene TRANS-FACTORIAL HepG2 Assay for GAL4 (Internal Marker) (AID 2282976; active = hit-call score of the fitted dose curve at least 0.9, where 1 is the maximum); details: HepG2 Attagene TRANS GAL4 internal marker reporter
How it was run: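 RT-PCR/capillary electrophoresis readout of reporter mRNA. HepG2, transient MRTU transfection (GAL4-UAS reporters), 24 h compound exposure. Background-control endpoint, positive direction vs DMSO baseline.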

[9] = target: Estrogen-related receptor gamma (Homo sapiens) (UniProt P62508); test: ATG_ERRg_TRANS: Attagene TRANS-FACTORIAL HepG2 Assay for human Estrogen-Related Receptor gamma (ERRg) (AID 2282977; active = hit-call score of the fitted dose curve at least 0.9, where 1 is the maximum;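 also: hits increase reporter signal over DMSO so potencies reflect activators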); details: HepG2 Attagene TRANS reporter, ERRg transactivation
Estrogen-related receptor gamma (Homo sapiens), sequence (P62508 whole entry, looked up, the tested form may be a part): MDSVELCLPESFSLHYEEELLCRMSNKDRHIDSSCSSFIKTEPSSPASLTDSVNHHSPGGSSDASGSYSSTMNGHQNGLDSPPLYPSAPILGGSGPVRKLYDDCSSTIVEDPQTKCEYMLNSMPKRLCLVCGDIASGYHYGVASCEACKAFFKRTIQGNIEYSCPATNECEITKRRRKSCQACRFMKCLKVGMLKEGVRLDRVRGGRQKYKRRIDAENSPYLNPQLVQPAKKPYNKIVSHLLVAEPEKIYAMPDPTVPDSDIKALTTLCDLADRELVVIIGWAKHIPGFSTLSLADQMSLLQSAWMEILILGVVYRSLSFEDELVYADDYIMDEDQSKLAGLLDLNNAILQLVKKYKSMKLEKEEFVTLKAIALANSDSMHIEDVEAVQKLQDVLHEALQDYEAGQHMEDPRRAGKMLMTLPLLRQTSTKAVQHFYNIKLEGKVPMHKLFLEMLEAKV
How it was run: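 Readout: fluorescent reporter-mRNA fragments resolved by capillary electrophoresis after RT-PCR and HpaI cut. Cells: transiently transfected HepG2 carrying GAL4-UAS reporters driven by exogenous NR-Gal4 chimeras, dosed 24 h. Activity fitted upward relative to DMSO baseline.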

[10] = target: Nuclear receptor subfamily 1 group I member 3 (Homo sapiens) (UniProt Q14994); test: ATG_CAR_TRANS: Attagene TRANS-FACTORIAL HepG2 Assay for human Constitutive Androstane Receptor (CAR) (AID 2282969; active = hit-call score of the fitted dose curve at least 0.9, where 1 is the maximum;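 also: activators raise reporter mRNA above DMSO so AC50 marks induction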); details: HepG2 Attagene TRANS-FACTORIAL CAR reporter
Nuclear receptor subfamily 1 group I member 3 (Homo sapiens), sequence (Q14994 whole entry, looked up, the tested form may be a part): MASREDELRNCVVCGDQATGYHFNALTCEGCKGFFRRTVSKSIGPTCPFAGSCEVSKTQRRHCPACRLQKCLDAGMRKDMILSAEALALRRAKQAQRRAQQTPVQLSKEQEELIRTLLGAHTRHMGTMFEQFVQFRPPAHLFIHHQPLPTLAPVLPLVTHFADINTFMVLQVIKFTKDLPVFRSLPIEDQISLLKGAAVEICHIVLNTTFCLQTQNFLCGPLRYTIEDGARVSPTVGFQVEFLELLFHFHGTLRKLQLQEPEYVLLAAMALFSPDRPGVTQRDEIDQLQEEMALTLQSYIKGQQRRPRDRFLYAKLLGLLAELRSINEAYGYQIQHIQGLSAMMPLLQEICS
How it was run: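 Signal is reporter mRNA induction relative to DMSO, measured 24 h after dosing by RT-PCR with fluorescent primer extension and capillary electrophoresis. Human HepG2 liver cells carried transiently transfected chimeric NR-Gal4/GAL4-UAS reporter constructs.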

Measured: AC50

O=CCCCC=O
inactive: [1] | [2] | [3] | [4] | [5] | [6] | [7] | [8] | [9]

NCc1cccc(C2CCN(C(=O)c3ccc(C#Cc4ccccc4F)o3)CC2)c1
active: [3] 14.3 µM | [4] 9.53 µM | [6] 14 µM
inactive: [1] | [2]

CC(C)(O)c1ccc(CNC(=O)c2cccnc2Oc2ccc3nonc3c2)cc1
active: [3] 33.2 µM
inactive: [1] | [2] | [10] | [4] | [5] | [6]

Clc1cc(Cl)c2c(c1)N=C1CCCCCN1C2
inactive: [1] | [2] | [3] | [10] | [4] | [9]

COc1cc(C(=O)NC2CCN(C)CC2)ccc1Nc1ncc2c(n1)N(C1CCCC1)CC(F)(F)C(=O)N2C
active: [3] 3.09 µM | [6] 2.31 µM
inactive: [1] | [2] | [4]

CCN(CC)C(=O)c1cc(S(=O)(=O)Cc2ccccc2)c(N2CCC(c3ccccc3)CC2)cc1N(CC)CCN(C)C
inactive: [1] | [2] | [3] | [10] | [4] | [6] | [9]

CC(C)(C)c1csc(-c2cc3cc(OCc4ccccc4CC(=O)O)ccc3o2)n1
active: [3] 14.1 µM | [6] 50.2 µM
inactive: [1] | [2] | [4]

CC[C@@H]1C[C@H](N(Cc2cc(C(F)(F)F)cc(C(F)(F)F)c2)C(C)=O)c2cc(C(F)(F)F)ccc2N1C(=O)OC(C)C
inactive: [1] | [2] | [10] | [8]
active: [3] 0.119 µM | [4] 100 µM

OC12N=C(c3ccccc3)SC1Cc1cc(Cl)ccc12 (stereo not given)
active: [4] 3.97 µM
inactive: [1] | [2] | [3] | [5] | [7] | [8] | [9]

CC[C@H](NC(=O)c1cc(F)ccc1NS(=O)(=O)c1cccc2cccnc12)c1ccccc1
inactive: [1] | [2] | [4] | [5] | [6] | [7] | [8] | [9]
active: [3] 0.209 µM

CCN(Cc1cccc(S(=O)(=O)O)c1)c1ccc(C(=C2C=CC(=[N+](CC)Cc3cccc(S(=O)(=O)O)c3)C=C2)c2ccccc2S(=O)(=O)[O-])cc1
inactive: [1] | [2] | [3] | [10] | [4] | [5] | [9]

CCCCCCCC[Si](OCC)(OCC)OCC
active: [1] 148 µM | [3] 169 µM
inactive: [1] | [2] | [3] | [7]

CC1=CC(=O)/C(=C(/C)O)C(=O)O1
inactive: [1] | [2] | [3] | [4]

O=C(OCCCCCCOC(=O)c1ccccc1)c1ccccc1
inactive: [1] | [2] | [3] | [10] | [4] | [5] | [6] | [9]

O=C(O)c1ccccc1-n1cc(C(=O)O)c(=O)c2cc(Nc3c(F)cc(F)cc3Cl)c(Cl)cc21
inactive: [1] | [2] | [3] | [4] | [6]

CCCCCCCCOC(=O)c1cc(O)c(O)c(O)c1
active: [4] 20 µM
inactive: [1] | [2] | [3] | [10]

CCCCCc1ccc(N)cc1
inactive: [1] | [2] | [3] | [10] | [7] | [8]
active: [4] 12.2 µM [middle of 4 runs]

O=C(O)Cn1c(=O)n(Cc2ccc(Br)cc2F)c(=O)c2ccc(Cl)cc21
active: [3] 27 µM
inactive: [1] | [2] | [10] | [4] | [7]

CCCOC(=O)c1cc(O)c(O)c(O)c1
inactive: [1] | [2] | [3] | [6] | [7]
active: [4] 14.5 µM

CCCC(=O)OCCC(C)C
inactive: [1] | [2] | [3] | [4] | [6]

O=C(O)Cc1cc(I)c(Oc2ccc(O)c(I)c2)c(I)c1
inactive: [1] | [2] | [10] | [7] | [8] | [9]
active: [3] 33.7 µM [middle of 4 runs]

CC/C(=C(/CC)c1ccc(O)cc1)c1ccc(O)cc1
inactive: [1] | [2] | [3] | [8]
active: [3] 8.27 µM and 6.68 µM and 8.92 µM

O=c1[nH]sc2ccccc12
inactive: [1] | [2] | [3] | [10] | [4] | [9]

CN(C[C@@H](CC[N+]12CCC(C3CCCCC3)(CC1)CC2)c1ccc(Cl)c(Cl)c1)C(=O)c1cc(C(F)(F)F)cc(C(F)(F)F)c1
inactive: [1] | [2] | [3] | [10] | [4] | [9]

Cc1occc1C(=O)Nc1ccc(C(=O)N2CCC(F)(F)/C(=C\C(=O)N3CCC(N4CCCCC4)CC3)c3ccccc32)cc1
inactive: [1] | [4]
active: [2] 49.8 µM | [3] 34.5 µM

CCCCCCCCCCCCO
inactive: [1] | [2] | [3] | [10] | [4] | [7]

Cc1cccc2ccccc12
inactive: [1] | [2] | [3] | [10] | [4] | [5] | [6] | [7] | [8]

C[C@]12CC[C@@H]3c4ccc(O)cc4CC[C@H]3[C@@H]1CC[C@H]2O
inactive: [1] | [2] | [3] | [5] | [7] | [8] | [9]
active: [3] 19.8 µM

O=c1c(-c2ccc(O)cc2)coc2cc(O)cc(O)c12
inactive: [1] | [2] | [3] | [10] | [6] | [7] | [8]
active: [1] 77.3 µM and 100 µM and 27 µM | [3] 61.3 µM

Cc1c2ccccc2c(C)c2c1ccc1ccccc12
active: [2] 54.4 µM | [10] 44.7 µM | [4] 11.4 µM
inactive: [1] | [3] | [6] | [8] | [9]

CC(C)(c1cc(Br)c(O)c(Br)c1)c1cc(Br)c(O)c(Br)c1
inactive: [1] | [10] | [5] | [8] | [9]
active: [1] 43.7 µM | [2] 49 µM and 58 µM | [3] 22.1 µM and 22.6 µM

CO[C@H]1/C=C/O[C@@]2(C)Oc3c(C)c(O)c4c(O)c(c(/C=N/N5CCN(C)CC5)c(O)c4c3C2=O)NC(=O)/C(C)=C\C=C\[C@H](C)[C@H](O)[C@@H](C)[C@@H](O)[C@@H](C)[C@H](OC(C)=O)[C@@H]1C
active: [3] 1.38 µM
inactive: [1] | [2] | [3] | [5] | [7] | [8]

c1ccc(C[n+]2cccc3ccccc32)cc1
inactive: [1] | [2] | [3] | [4] | [5] | [7] | [9]

O=C1CCC(C2CCCCC2)CC1
active: [3] 86.8 µM
inactive: [1] | [2] | [3] | [10] | [7] | [8] | [9]

CCCCCCCCOc1ccc(C(=O)c2ccccc2)c(O)c1
inactive: [1] | [2] | [3] | [10] | [4] | [5] | [7] | [9]

c1ccc2ccccc2c1
inactive: [1] | [2] | [3] | [4] | [5] | [6] | [9]
active: [4] 59 µM

CCCCCCCCN(C)CCCCCCCC
inactive: [1] | [2] | [3] | [10] | [6] | [7] | [8] | [9]
active: [4] 30.4 µM

CCCCOC(=O)c1ccc(O)cc1
inactive: [1] | [2] | [3] | [7] | [8]
active: [3] 72.4 µM and 51.8 µM
